# Results published in PubChem BioAssay.
# Active and inactive are the calls of the source. The rule behind the calls is not given here.
# Experiment: blockers of DNA damage checkpoint Chk1 activation – imaging, HeLa, hydroxyurea, phospho-Chk1 antibody, percent positive cells, primary screen (AID 1186)
# Conditions: hydroxyurea-induced phospho-Chk1 immunofluorescence imaging, higher = more signal
row,SMILES,z-score
1,CCCC=C(CCC)[C@@H](NC(=O)c1ccc(-c2ccccc2)cc1)c1ccc(C(=O)OC)cc1,0.125 (inactive)
2,COCC(=C=CC[C@@H](O)c1ccccc1OCCO)CCO,-0.595 (inactive)
3,CC1CC/C=C\[C@H]2OC34C=CCN(C(C)C)C(=O)[C@H]3N(CCCO)C(=O)[C@@H]4C2C(=O)O1 (some centres not stated),-0.471 (inactive)
4,Cn1cccc1C(O)C1C=CC2C(=O)NC(=O)C2N1Nc1ccccn1 (configuration not stated),0.242 (inactive)
5,CCCC[C@H]1OB(O)C[C@H]2C1=C(C)C[C@H]1C(=O)N(C)C(=O)[C@H]12,0.327 (inactive)
6,Cc1ccc(S[C@]2(C(=O)NCC(F)(F)F)CC(=O)N(Cc3ccccc3Cl)[C@@H]2c2ccc(CO)cc2I)cc1,0.395 (inactive)
7,CC(C)NC(=O)[C@@H]1c2ccccc2C(=O)N(CC23CC4CC(CC(C4)C2)C3)[C@H]1c1ccc(CO)cc1,-0.111 (inactive)
8,CCc1cccc(NC(=O)O[C@H]2[C@H](OC(=O)Nc3ccc4c(c3)OCO4)[C@@H](OC(=O)Nc3ccc4c(c3)OCO4)[C@@H](OC)O[C@@H]2CO)c1,-0.313 (inactive)
9,CC(C)OC(=O)C=C1C[C@@H](c2ccc(C#N)cc2)O[C@@H](c2ccc(C#N)cc2)O1,0.296 (inactive)
10,COC(=O)C1=CCC(c2cccc(Cl)c2)O1 (configuration not stated),0.456 (inactive)
11,CCCC[C@@H](O)C1=C(C)C[C@H]2C(=O)N(Cc3ccccc3)C(=O)[C@H]2[C@H]1CO,0.391 (inactive)

# Experiment: blockers of DNA damage checkpoint Chk1 activation – imaging, HeLa, hydroxyurea, phospho-Chk1 nuclear intensity, primary screen (AID 1187); note: test concentration not given here
# Conditions: hydroxyurea-induced phospho-Chk1 immunofluorescence imaging, higher = more signal
row,SMILES,z-score
1,CC(C)c1ccc(NN2C(C(O)c3ccc4c(c3)OCO4)C=CC3C(=O)N(c4ccccc4)C(=O)C32)cc1 (configuration not stated),-0.575 (inactive)
2,CN1C(=O)[C@@]2(CCC(=O)OC(C)(C)C)N=C(c3ccc(OCCCO)cc3)O[C@H]2c2ccccc21,-0.261 (inactive)
3,COC(=O)[C@@]1(Cc2ccc(F)cc2)[C@@H]2C(=CC(=O)[C@H]2CC(=O)C(=O)N(C)C)CN1C(=O)c1ccccc1,-0.914 (inactive)
4,O=C(CS)NCCCCCNC(=O)[C@H]1C[C@H]2C(=O)N3CCC[C@H]3C(=O)N2[C@H]1c1cccc(OCCO)c1,-0.281 (inactive)
5,C=CCOC(=O)[C@H]1[C@@H]2C(=O)O[C@@H](c3ccccc3)[C@@H](c3ccccc3)N2[C@@H](c2ccc(OCCOC(=O)[C@H]3C[C@H]4C(=O)N[C@@H](Cc5ccccc5)C(=O)N4[C@H]3c3ccc(O)cc3)cc2)[C@]12C(=O)Nc1ccccc12,0.685 (inactive)
6,COc1ccc([Si](C)(C)[C@@H]2[C@@H](CCO)O[C@]3(C(=O)N(Cc4ccc(NC(C)=O)cc4)c4ccccc43)[C@H]2C)cc1,-0.16 (inactive)
7,CCCCCN1CC=CC23O[C@@H]4C=CCOC(=O)[C@@H]4[C@H]2C(=O)N(CCCCCCO)[C@@H]3C1=O (some centres not stated),0.0434 (inactive)
8,COC(=O)C1(C)C=C2C(=C(c3ccccc3)C(=O)C2C)CN1 (configuration not stated),0.84 (inactive)
9,CC(C)N1CC=CC23O[C@@H]4C=CCCOC(=O)C4[C@H]2C(=O)N(CCCCCCO)[C@@H]3C1=O (some centres not stated),-0.286 (inactive)
10,COc1ccc([Si](C)(C)[C@H]2[C@H](CCO)O[C@@]3(C(=O)N(Cc4cccc(NC(=O)[C@H](C)O)c4)c4ccccc43)[C@@H]2C)cc1,-0.667 (inactive)
11,COc1ccc(CCNC(=O)[C@@H]2c3ccccc3C(=O)N(c3ccc(C)cn3)[C@H]2c2ccc(CO)cc2)cc1,0.259 (inactive)
12,C=CCNC(=O)[C@H]1[C@@H]2C(=O)O[C@@H](c3ccccc3)[C@@H](c3ccccc3)N2[C@@H](c2ccc(O)cc2)[C@]12C(=O)N(C(=O)OCCOC)c1ccc(C#CC3=CCCCC3)cc12,-0.376 (inactive)
13,[N-]=[N+]=NCc1ccccc1[C@@H]1OC(c2ccc(OCCCO)cc2)=N[C@]1(Cc1ccccc1)C(=O)N1CCOCC1,-1.03 (inactive)
14,CC(C)C[C@@H]1NC(=O)[C@H]2C[C@@H](C(=O)NCCCCCCN(C)C)[C@@H](c3cccc(OCCO)c3)N2C1=O,0.186 (inactive)
15,C=C(/C(=C/C[C@@H](OC(=O)c1ccncc1)c1ccc(OCCO)cc1)c1cnc2ccccc2c1)C(C)C,-0.051 (inactive)
16,CS(=O)(=O)CCOC(=O)C1=CC(CCCO)=CC(c2cccs2)N(Cc2cccc(OC(F)(F)F)c2)C=C1C(=O)OCCS(C)(=O)=O (configuration not stated),0.918 (inactive)
17,COCCCNC(=O)[C@]1(CCC(=O)OC(C)(C)C)N=C(c2ccc(OCCCO)cc2)O[C@@H]1c1ccccc1N=[N+]=[N-],-0.234 (inactive)
18,Cc1ccc(C2CC=C(C(=O)O)CN2S(=O)(=O)c2ccc(C)cc2)cc1 (configuration not stated),-0.999 (inactive)

row,SMILES,z-score
1,O=C1O[C@@H](c2ccccc2)[C@@H](c2ccccc2)N2[C@@H](c3ccc(OCCO)cc3)[C@]3(C(=O)Nc4ccccc43)[C@@H](C(=O)N3CCN(c4ncccn4)CC3)[C@H]12,0.644 (inactive)
2,COCCOC(=O)N1C(=O)[C@@]2(c3cc(C#CCNC(N)=O)ccc31)[C@H](c1ccccc1OCCO)N1[C@H](c3ccccc3)[C@H](c3ccccc3)OC(=O)[C@H]1[C@@H]2C(=O)N1CCN(c2ncccn2)CC1,-0.438 (inactive)
3,COCCOC(=O)N1C(=O)[C@@]2(c3cc(C#Cc4ccc(OC)cc4)ccc31)[C@H](C(=O)N1CCN(c3ncccn3)CC1)[C@H]1C(=O)O[C@H](c3ccccc3)[C@H](c3ccccc3)N1[C@@H]2c1ccc(OCCO)cc1,-0.0346 (inactive)
4,CN(C)CCCNC(=O)[C@@H]1c2ccccc2C(=O)N(Cc2cc(F)cc(C(F)(F)F)c2)[C@H]1c1ccc(CO)cc1,-0.0884 (inactive)
5,CCCNC(=O)[C@@H]1c2ccccc2C(=O)N(c2ccc(C)cn2)[C@H]1c1ccc(CO)cc1,0.52 (inactive)
6,CN1C(=O)C2C=CC(C(O)c3ccc(I)cc3)N(NC(=O)OC(C)(C)C)C2C1=O (configuration not stated),0.078 (inactive)
7,COC(=O)c1c(CC[C@@H](CO)NC(=O)N[C@H](Cc2ccccc2)Cn2cc(-c3ccccc3N)nn2)oc(C(C)=O)c1C(=O)OC,0.189 (inactive)
8,CCCC=C(CCC)[C@@H](NC(=O)c1ccc(-c2ccccc2)cc1)c1ccc(C(=O)OC)cc1,-0.115 (inactive)
9,COCC(=C=CC[C@@H](O)c1ccccc1OCCO)CCO,-0.534 (inactive)
10,CC1CC/C=C\[C@H]2OC34C=CCN(C(C)C)C(=O)[C@H]3N(CCCO)C(=O)[C@@H]4C2C(=O)O1 (some centres not stated),-0.415 (inactive)
11,Cn1cccc1C(O)C1C=CC2C(=O)NC(=O)C2N1Nc1ccccn1 (configuration not stated),-0.431 (inactive)
12,CCCC[C@H]1OB(O)C[C@H]2C1=C(C)C[C@H]1C(=O)N(C)C(=O)[C@H]12,0.547 (inactive)
13,Cc1ccc(S[C@]2(C(=O)NCC(F)(F)F)CC(=O)N(Cc3ccccc3Cl)[C@@H]2c2ccc(CO)cc2I)cc1,0.92 (inactive)
14,CC(C)NC(=O)[C@@H]1c2ccccc2C(=O)N(CC23CC4CC(CC(C4)C2)C3)[C@H]1c1ccc(CO)cc1,-0.0146 (inactive)
15,CCc1cccc(NC(=O)O[C@H]2[C@H](OC(=O)Nc3ccc4c(c3)OCO4)[C@@H](OC(=O)Nc3ccc4c(c3)OCO4)[C@@H](OC)O[C@@H]2CO)c1,0.165 (inactive)
16,CC(C)OC(=O)C=C1C[C@@H](c2ccc(C#N)cc2)O[C@@H](c2ccc(C#N)cc2)O1,0.219 (inactive)
17,COC(=O)C1=CCC(c2cccc(Cl)c2)O1 (configuration not stated),0.498 (inactive)
18,CCCC[C@@H](O)C1=C(C)C[C@H]2C(=O)N(Cc3ccccc3)C(=O)[C@H]2[C@H]1CO,0.984 (inactive)
